Data: PubChem BioAssay (NCATS)
Where “and” joins values, the source holds several entries; their conditions need not be identical. Equal values may be shown once. Inconclusive results are not listed. The source holds several records for some structures; these can differ, active in one and inactive in another. Calls of active or inactive are those of the source. Calls come from the whole dose curve; as a rule, active = well fitted curve in the direction sought with a large enough effect; inconclusive = small, poorly fitted or top-dose-only effect, or another doubt; inactive = no such curve, though single readings can be large; an effect the other way counts as inactive or inconclusive.

Experiments:
UISO = assay: qHTS assay to identify novel small-molecules to repurpose for Merkel cell carcinoma treatment (AID 1296009); conditions: MCC and control cell lines, CellTiter-Glo viability, 72 h; series mostly up to 46 µM; note: nearly all actives have a fitted effect of over 60% in size; note: potency is the fitted concentration of half-maximal effect
How it was run: (§1)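 Dose-response viability screen; 72 hr exposure at 37 degree celsius; CellTiter-Glo added, 10 min room temperature, luminescence read; RLUs scaled between no-cell and DMSO wells.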

WaGa = assay: as above; conditions: MCC and control cell lines, CellTiter-Glo viability, 72 h; series mostly up to 46 µM
How it was run: as §1

C33A = assay: Primary qHTS to identify gynecologic anti-cancer compounds using libraries of approved drugs and bioactive compounds (AID 1345084); conditions: Gynecologic cancer cell panel viability, ATPlite luminescence, 48 h; series mostly up to 57.5 µM; note: nearly all actives have a fitted effect of over 55% in size; note: potency is the fitted concentration of half-maximal effect
How it was run: (§2)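 Cells, 1,000 per well, were allowed to settle for 16 h at 37 C before compound addition. Five concentrations were tested for 48 h, and viability was read by ATPlite luminescence after 15 min at room temperature.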

CAOV3 = assay: as above; conditions: Gynecologic cancer cell panel viability, ATPlite luminescence, 48 h; series mostly up to 57.5 µM
How it was run: as §2

CASKI = assay: as above; conditions: Gynecologic cancer cell panel viability, ATPlite luminescence, 48 h; series mostly up to 57.5 µM
How it was run: as §2

Es-2 = assay: as above; conditions: Gynecologic cancer cell panel viability, ATPlite luminescence, 48 h; series mostly up to 57.5 µM
How it was run: as §2

HeLa = assay: as above; conditions: Gynecologic cancer cell panel viability, ATPlite luminescence, 48 h; series mostly up to 57.5 µM
How it was run: as §2

Hek293T = assay: as above; conditions: Gynecologic cancer cell panel viability, ATPlite luminescence, 48 h, control line for the selectivity index; series mostly up to 57.5 µM
How it was run: as §2

JEG-3 = assay: as above; conditions: Gynecologic cancer cell panel viability, ATPlite luminescence, 48 h; series mostly up to 57.5 µM
How it was run: as §2

OV90 = assay: as above; conditions: Gynecologic cancer cell panel viability, ATPlite luminescence, 48 h; series mostly up to 57.5 µM
How it was run: as §2

PA-1 = assay: as above; conditions: Gynecologic cancer cell panel viability, ATPlite luminescence, 48 h; series mostly up to 57.5 µM
How it was run: as §2

SKOV3 = assay: as above; conditions: Gynecologic cancer cell panel viability, ATPlite luminescence, 48 h; series mostly up to 57.5 µM
How it was run: as §2

Tov-21-G = assay: as above; conditions: Gynecologic cancer cell panel viability, ATPlite luminescence, 48 h; series mostly up to 57.5 µM
How it was run: as §2

Tov112D = assay: as above; conditions: Gynecologic cancer cell panel viability, ATPlite luminescence, 48 h; series mostly up to 57.5 µM
How it was run: as §2

[1] = Drug repurposing screens with cells derived from glioblastoma tumor samples (AID 1345199); conditions: GBM patient neurospheres viability, ATP luminescence, 48 h; note: nearly all actives have a fitted effect of over 40% in size; note: potency is the fitted concentration of half-maximal effect
How it was run: (§3)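 Primary testing used CD133+ neurospheres from four GBM patients, seven concentrations, 48 h exposure and ATP-based viability; confirmation added three slower-growing patient lines.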

astro = assay: as above; conditions: viability, ATP luminescence, 48 h; series mostly up to 45.9 µM
How it was run: as §3

[2] = qHTS assay to identify inhibitors of the type 1 interferon - major histocompatibility complex class I in skeletal muscle: Counter screen cell viability and HiBit confirmation (AID 1347412); conditions: iHSKM muscle cells + IFN-b, HiBiT or CellTiter-Glo, 24 h; Potency: HiBiT; Viability, at 45.9 µM (top of the series); note: nearly all actives have a fitted effect of over 60% in size
How it was run: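 After 24 h with human IFN-beta (4 ng/ml) and compound titrations (top 46 uM final, 1:3, 12 points), HLA-B HiBit myoblasts were lysed for either Nano-Glo HiBiT luminescence or CellTiter Glo viability on paired plates.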

[3] = at 45.9 µM (top of the series), tumour line B
[4] = at 45.9 µM (top of the series), tumour line D
[5] = at 46.1 µM (top of the series), tumour line C
[6] = at 46 µM (top of the series), tumour line A
% is set by controls: 0 for no effect and ±100 for the full control effect.

COc1cc2nccc(Oc3ccc(NC(=O)NC4CC4)c(Cl)c3)c2cc1C(N)=O
inactive: Potency (C33A) | Potency (CAOV3) | Potency (CASKI) | Potency (Es-2) | Potency (HeLa) | Potency (Hek293T) | Potency (JEG-3) | Potency (OV90) | Potency (PA-1) | Potency (SKOV3) | Potency (Tov-21-G) | Potency (Tov112D)
active: Potency (UISO) 18.7 µM | Potency (WaGa) 1.48 µM

CCCc1nn(C)c2c(=O)[nH]c(-c3cc(S(=O)(=O)N4CCN(C)CC4)ccc3OCC)nc12
active: Potency ([1]; tumour line A) 22.4 µM
inactive: Potency (UISO) | Potency (WaGa) | Potency (C33A) | Potency (CAOV3) | Potency (CASKI) | Potency (Es-2) | Potency (HeLa) | Potency (Hek293T) | Potency (JEG-3) | Potency (OV90) | Potency (PA-1) | Potency (SKOV3) | Potency (Tov-21-G) | Potency (Tov112D) | activity, negative = cell killing [1, 3] -8.65% | activity, negative = cell killing [1, 4] -23.3% | activity, negative = cell killing [1, 5] 12.9% | Potency (astro)

CCCCCCCc1ccc(CCc2cccc(O)c2C(=O)O)cc1
inactive: Potency (UISO) | Potency (WaGa)

O=C(Nc1ccc(F)c(C(F)(F)F)c1)Nc1nnc(-c2ccncc2)s1
inactive: Potency (UISO) | Potency (WaGa) | Potency (C33A) | Potency (CAOV3) | Potency (CASKI) | Potency (Es-2) | Potency (HeLa) | Potency (Hek293T) | Potency (JEG-3) | Potency (OV90) | Potency (PA-1) | Potency (SKOV3) | Potency (Tov-21-G) | Potency (Tov112D)

CCn1cc(C(=O)O)c(=O)c2cc(F)c(N3CCNC(C)C3)c(F)c21 (centres undefined)
inactive: Potency (UISO) | Potency (WaGa) | Potency (C33A) | Potency (CAOV3) | Potency (CASKI) | Potency (Es-2) | Potency (HeLa) | Potency (Hek293T) | Potency (JEG-3) | Potency (OV90) | Potency (PA-1) | Potency (SKOV3) | Potency (Tov-21-G) | Potency (Tov112D) | activity, negative = cell killing [1, 3] -18.8% and -6.47% | activity, negative = cell killing [1, 4] -1.92% and -11.9% | activity, negative = cell killing [1, 6] -14% and -29.8% | activity, negative = cell killing [1, 5] -19.8% and -7.41% | Potency (astro)

Cc1cccc(-c2[nH]c(C(C)(C)C)nc2-c2ccc3nccnc3c2)n1
active: Potency (UISO) 2.96 µM | Potency (WaGa) 2.64 µM

Nc1ncnc2nc(-c3ccc(N4CCOCC4)nc3)cc(-c3cccc(Br)c3)c12
inactive: Potency (UISO) | Potency (WaGa)

O=C1CCc2cc(OCCCCc3nnnn3C3CCCCC3)ccc2N1
inactive: Potency (UISO) | Potency (WaGa) | Potency (C33A) | Potency (CAOV3) | Potency (CASKI) | Potency (Es-2) | Potency (HeLa) | Potency (Hek293T) | Potency (JEG-3) | Potency (PA-1) | Potency (SKOV3) | Potency (Tov-21-G) | Potency (Tov112D) | activity, negative = cell killing [1, 3] -16.9% | activity, negative = cell killing [1, 4] -10.7% | activity, negative = cell killing [1, 5] -10.2% | Potency (astro)

O=C(O)COCCN1CCN(C(c2ccccc2)c2ccc(Cl)cc2)CC1 (centres undefined)
inactive: Potency (UISO) | Potency (WaGa) | Potency (C33A) | Potency (CASKI) | Potency (Es-2) | Potency (HeLa) | Potency (Hek293T) | Potency (JEG-3) | Potency (OV90) | Potency (PA-1) | Potency (SKOV3) | Potency (Tov-21-G) | Potency (Tov112D) | activity, negative = cell killing ([1]; at 20 µM (top of the series), tumour line C) -26.4% | activity, negative = cell killing ([1]; at 21.2 µM (top of the series), tumour line B) -3.42% | activity, negative = cell killing ([1]; at 21.2 µM (top of the series), tumour line D) -18.8% | activity, negative = cell killing ([1]; at 21.3 µM (top of the series), tumour line A) -26.6% | Potency (astro)

COc1cc(Nc2ncc3c(n2)-c2ccc(Cl)cc2C(c2c(F)cccc2OC)=NC3)ccc1C(=O)O
inactive: Potency (UISO) | Potency (Es-2) | Potency (HeLa) | Potency (Hek293T) | Potency (JEG-3) | Potency (PA-1) | Potency (Tov-21-G) | Potency (Tov112D) | Potency [2]
active: Potency (WaGa) 0.148 µM | Potency (CAOV3) 31.6 µM
25.1 µM (active) and inactive: Potency (SKOV3)
28.2 µM (active) and inactive: Potency (C33A) | Potency (OV90)

NCCc1ccc(O)c(O)c1
active: Potency (WaGa) 11.9 µM
inactive and 18.8 µM (active): Potency (UISO)
inactive: Potency (C33A) | Potency (CAOV3) | Potency (CASKI) | Potency (Es-2) | Potency (HeLa) | Potency (Hek293T) | Potency (JEG-3) | Potency (OV90) | Potency (PA-1) | Potency (Tov-21-G) | Potency (Tov112D) | activity, negative = cell killing [1, 3] -2.97% | activity, negative = cell killing [1, 4] 1.17% | activity, negative = cell killing [1, 6] -12.4% | activity, negative = cell killing [1, 5] 13.2% | Potency (astro)

CCCS(=O)(=O)Nc1ccc(F)c(C(=O)c2c[nH]c3ncc(-c4ccc(Cl)cc4)cc23)c1F
inactive: Potency (UISO) | Potency (WaGa) | Potency (C33A) | Potency (CAOV3) | Potency (CASKI) | Potency (HeLa) | Potency (Hek293T) | Potency (JEG-3) | Potency (OV90) | Potency (SKOV3) | Potency (Tov112D)
active: Potency (PA-1) 10 µM

Cc1cn[nH]c1
inactive and 1.87 µM (active): Potency (WaGa)
inactive: Potency (C33A) | Potency (CASKI) | Potency (Es-2) | Potency (HeLa) | Potency (Hek293T) | Potency (JEG-3) | Potency (OV90) | Potency (PA-1) | Potency (SKOV3) | Potency (Tov-21-G) | Potency (Tov112D) | activity, negative = cell killing [1, 3] 0.573% | activity, negative = cell killing [1, 4] -5.07% | activity, negative = cell killing [1, 6] -17.3% | activity, negative = cell killing [1, 5] -3.17% | Potency (astro)
inactive and 2.96 µM (active): Potency (UISO)
